For the first experiment, the target named is PUM1 PUF domain R3-GWG (Homo sapiens, UniProt Q14671 828-1176, C935G;R936W;Q939G). Kind of experiment: yeast three-hybrid, YBZ-1, SC-Leu-His + 0.5 mM 3-AT, 4 days. The conditions noted are these: tags: N-Gal4 AD-HA kept; label: inside an RPR1-promoter hybrid RNA with tandem MS2 sites; ssRNA. In outline:
(§1)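 The interaction score is the log change in how often each variant appears, from input to selection. Frequencies came from PCR-amplified, Illumina-sequenced repeat regions of Pumilio-1 PUF domain libraries grown in strain YBZ-1 (LexA–MS2 coat fusion, HIS3 reporter) alongside matching RNA elements. Input plates were SC-Leu and selection plates were SC-Leu-His + 0.5 mM 3-AT, each for four days, and the log2 calculation used a pseudocount of 1 where a variant was absent.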
Chain of PUM1 PUF domain R3-GWG (Q14671 828-1176 C935G/R936W/Q939G): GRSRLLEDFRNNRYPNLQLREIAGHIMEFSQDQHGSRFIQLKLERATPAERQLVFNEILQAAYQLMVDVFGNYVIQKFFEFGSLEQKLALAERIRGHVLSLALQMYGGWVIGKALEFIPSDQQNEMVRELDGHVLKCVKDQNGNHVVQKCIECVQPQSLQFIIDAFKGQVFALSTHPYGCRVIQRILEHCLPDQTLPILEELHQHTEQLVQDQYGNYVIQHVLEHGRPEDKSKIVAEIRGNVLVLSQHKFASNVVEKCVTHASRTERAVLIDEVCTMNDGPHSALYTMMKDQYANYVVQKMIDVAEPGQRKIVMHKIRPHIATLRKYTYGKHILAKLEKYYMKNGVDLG
Chain of PUM1 PUF domain R1-YYR (Q14671 828-1176 S863Y/R864Y/Q867R): as the sequence (Q14671 828-1176 C935G/R936W/Q939G) above, with S36Y, R37Y, Q40R, G108C, W109R, G112Q counted along it
In the case of “GGCUAGAACUAGUGGAUCCCCCGGCGCCCGGCGGCUCGAGCCCGGGUAAGUGUAAUUAGUCUGCAUGCCGCCGGGCGCCAUGCCUGCAGGUCGACUCUAGAAAACAUG”, the binding signal is 1.55 log2 enrichment (interaction score).
Same read-out and setting: for “GGCUAGAACUAGUGGAUCCCCCGGCGCCCGGCGGCUCGAGCCCGGGUAAGUGUAAAUAGUCUGCAUGCCGCCGGGCGCCAUGCCUGCAGGUCGACUCUAGAAAACAUG” the value was 4.07 log2 enrichment (interaction score); for “GGCUAGAACUAGUGGAUCCCCCGGCGCCCGGCGGCUCGAGCCCGGGUAAGUGUAAGUAGUCUGCAUGCCGCCGGGCGCCAUGCCUGCAGGUCGACUCUAGAAAACAUG”, 3.17 log2 enrichment (interaction score).

For another experiment, the target named is PUM1 PUF domain R5-RFR (Homo sapiens, UniProt Q14671 828-1176, C1007R;R1008F;Q1011R). The description is as above. The conditions noted are these: tags: N-Gal4 AD-HA kept; label: inside an RPR1-promoter hybrid RNA with tandem MS2 sites; ssRNA. The gist of the method: as §1
Chain of PUM1 PUF domain R5-RFR (Q14671 828-1176 C1007R/R1008F/Q1011R): as the sequence (Q14671 828-1176 C935G/R936W/Q939G) above, with G108C, W109R, G112Q, C180R, R181F, Q184R counted along it
As for “GGCUAGAACUAGUGGAUCCCCCGGCGCCCGGCGGCUCGAGCCCGGGUAAGUGUGAAUAGUCUGCAUGCCGCCGGGCGCCAUGCCUGCAGGUCGACUCUAGAAAACAUG”, the binding signal is 2.74 log2 enrichment (interaction score).
Still for that read-out and setting: for “GGCUAGAACUAGUGGAUCCCCCGGCGCCCGGCGGCUCGAGCCCGGGUAAGUGUCAAUAGUCUGCAUGCCGCCGGGCGCCAUGCCUGCAGGUCGACUCUAGAAAACAUG” the value was 5.35 log2 enrichment (interaction score); for “GGCUAGAACUAGUGGAUCCCCCGGCGCCCGGCGGCUCGAGCCCGGGUAAGUGUUAAUAGUCUGCAUGCCGCCGGGCGCCAUGCCUGCAGGUCGACUCUAGAAAACAUG”, 3.92 log2 enrichment (interaction score).
On the same count and under the same terms, for “GGCUAGAACUAGUGGAUCCCCCGGCGCCCGGCGGCUCGAGCCCGGGUAAGUGUAAAUAGUCUGCAUGCCGCCGGGCGCCAUGCCUGCAGGUCGACUCUAGAAAACAUG” the value was 2.72 log2 enrichment (interaction score).

Another experiment has as its target PUM1 PUF domain R1-YYR (Homo sapiens, UniProt Q14671 828-1176, S863Y;R864Y;Q867R). The experiment is described as above. The following applies: tags: N-Gal4 AD-HA kept; label: inside an RPR1-promoter hybrid RNA with tandem MS2 sites; ssRNA. The gist of the method:
as §1
As to “GGCUAGAACUAGUGGAUCCCCCGGCGCCCGGCGGCUCGAGCCCGGGUAAGUGUAAAUCGUCUGCAUGCCGCCGGGCGCCAUGCCUGCAGGUCGACUCUAGAAAACAUG”, the binding signal was 2.79 log2 enrichment (interaction score).
Same read-out and setting: for “GGCUAGAACUAGUGGAUCCCCCGGCGCCCGGCGGCUCGAGCCCGGGUAAGUGUAAAUUGUCUGCAUGCCGCCGGGCGCCAUGCCUGCAGGUCGACUCUAGAAAACAUG” the value was 7.65 log2 enrichment (interaction score).
For the sequence “GGCUAGAACUAGUGGAUCCCCCGGCGCCCGGCGGCUCGAGCCCGGGUAAGUGUAAAUAGUCUGCAUGCCGCCGGGCGCCAUGCCUGCAGGUCGACUCUAGAAAACAUG”, the binding signal is 3.43 log2 enrichment (interaction score).

The values are drawn from publication PMC8384837, “Expanding the binding specificity for RNA recognition by a PUF domain”.
